Screens: PubChem BioAssay, Broad Institute
FGF22 binding = binders of human FGF22 protein, primary screen, FGF22 synaptogenesis inhibitor project, biophysical, thermal shift, single point; Fibroblast growth factor 22 (Homo sapiens), Q9HCT0; 340,000 compounds, 1.5% hits; activity (Tm shift, normalised), % at 9.99 µM; recombinant FGF22 thermal shift, SYPRO orange fluorescence; percent of sucrose octasulfate shift, DMSO zero;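 active means mean Tm shift, scaled 0 neutral to 100 positive control, at about 1.3% or above, every replicate too, limit read from the data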
SIRT5 inh = SIRT5 desuccinylase inhibitors, primary screen, biochemical, fluorescence imaging, single point, set 5; Purified SirT5, succinyl-peptide AMC, trypsin-coupled fluorescence; 330,000 compounds, 1.1% hits; NAD-dependent protein deacylase sirtuin-5, mitochondrial (Homo sapiens), Q9NXA8; inhibition, % at 15 µM; in the data active means inhibition above about 15%
Target sequence (Q9NXA8 whole entry, looked up): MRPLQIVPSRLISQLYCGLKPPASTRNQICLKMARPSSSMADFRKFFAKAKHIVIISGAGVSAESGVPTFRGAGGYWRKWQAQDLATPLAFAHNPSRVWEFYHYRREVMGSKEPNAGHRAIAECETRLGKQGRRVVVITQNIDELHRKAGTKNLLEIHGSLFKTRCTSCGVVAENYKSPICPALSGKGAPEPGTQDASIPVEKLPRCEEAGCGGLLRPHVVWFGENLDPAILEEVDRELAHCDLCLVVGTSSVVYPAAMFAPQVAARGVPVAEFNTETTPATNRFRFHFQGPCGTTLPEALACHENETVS
INS-1E GSIS act = GLuc luminescence reporter in INS-1E cells, primary screen for activators of glucose-dependent secretion of insulin; INS-1E GLuc reporter insulin secretion, 2-3 h; 370,000 compounds, 0.61% hits; AID 743287, 2014; activation, % at 16.6 µM;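 active means lowest replicate activation of at least 40%, so every replicate reaches that level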
ERAP1 HTS inh = human ERAP1 aminopeptidase inhibitors, primary screen, biochemical, single point, plate reader | 340,000 compounds, 0.15% hits | Endoplasmic reticulum aminopeptidase 1 (Homo sapiens), Q9NZ08 | recombinant ERAP1, Leu-AMC fluorescence, 60 min | inhibition, % at 10.7 µM;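 active means mean replicate inhibition of at least 30%, or all replicates individually reaching that 30% level; inactive means mean below 30% and not every replicate reaching it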
CASP6 VEID inh = human caspase-6 inhibitors, primary screen, biochemical, VEID-R110 fluorescence, single point, set 2 | 350,000 compounds, 0.53% hits | inhibition, % at 12.5 µM | purified caspase-6, Z-VEID-R110 cleavage fluorescence | AID 686996, 2013 | P55212;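 active means mean inhibition across replicates at least about 35%, with every replicate also reaching that limit, limit read from the data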
Numbers stand for hits; i = inactive; nt = no result given. The list is not random: actives were taken first. Their share in the collection is about 3.3%.

SMILES | FGF22 binding | SIRT5 inh | INS-1E GSIS act | ERAP1 HTS inh | CASP6 VEID inh
C[C@H]1CN([C@@H](C)CO)C(=O)c2cc(/C=C/c3ccccc3)cnc2O[C@@H]1CN(C)C(=O)C1CCCCC1 | i | i | i | i | i
COc1ccc(CN(C)C[C@H]2Oc3ccc(NS(=O)(=O)c4ccccc4)cc3C(=O)N([C@@H](C)CO)C[C@@H]2C)cc1 | i | i | i | i | i
COc1ccc2c(c1)CC/C2=N\OC(=O)c1ccccc1C | i | i | i | i | i
CN(C)c1ccc(/C=C2/SC(=O)N(CCN=C3NS(=O)(=O)c4ccccc43)C2=O)cc1 | i | 18.1 | i | i | i
COc1ccc(/C=N/NC(=O)c2ccc(COc3cccc4cccnc34)cc2)cc1O | i | i | i | i | i
CO[C@@H]1CN(C)C(=O)c2cc(NC(=O)Nc3c(C)noc3C)ccc2OC[C@H](C)N(CC2CC2)C[C@H]1C | i | i | i | i | i
Cc1noc(C)c1COc1ccc(C(=O)OCC(=O)NCCN2C(=O)CSC2=O)cc1 | 43.5 | i | i | i | i
Cc1ccc(C(=O)NCCC(=O)N2CCC3(CC2)NCCc2[nH]cnc23)cc1C | i | 27.8 | i | i | i
CCCCCCCCCCOC(=O)Cn1c(COc2ccc(Cl)cc2)[n+](C)c2ccccc21 | i | i | 207 | 35 | i
COC(=O)c1cc(O)cc(OC)c1C(=O)c1c(O)cc(C)cc1O | i | nt | i | nt | i
CN1C(=O)c2cc(NC(=O)c3cscn3)ccc2OC[C@H]2O[C@H](CC(=O)N3CCCCC3)CC[C@H]21 | i | i | i | i | i
Nc1c(C=C2C=CC(=O)C=C2)c(=O)nc2sc(CC(=O)N3CCOCC3)nn12 | i | 23 | i | i | i
Cc1cc(N2C(=O)C(O)=C(C(=O)c3cc4ccccc4o3)C2c2ccc(Br)cc2)no1 (stereo unspecified) | i | 25 | i | i | 48
COC(=O)C1=C(C)N(Cc2cccc(C(F)(F)F)c2)C(=NCc2ccc(C(F)(F)F)cc2)NC1c1ccc(F)cc1 (stereo unspecified) | i | i | 875 | i | i
COc1ccc2nc3sc(C(=O)NCCN4CCc5ccccc5C4)cc3cc2c1 | i | i | nt | i | i
COc1ccccc1/C=C1\SC(=S)N(CCC(=O)Nc2ccc(C(=O)O)c(O)c2)C1=O | nt | 46 | i | i | 41
CCOC(=O)N(C)C[C@@H]1OCc2ccccc2-c2ccccc2C(=O)N([C@@H](C)CO)C[C@H]1C | i | 25 | i | i | i
O=C(COC(=O)/C=C/c1cccs1)Nc1cccc(S(=O)(=O)N2CCCC2)c1 | i | 15 | i | i | i
O=C(Nc1ccc(Cl)c(Cl)c1)N[C@@H]1CC[C@H](CCn2cc(C3CC3)nn2)O[C@H]1CO | i | 27 | i | i | i
Cc1cccn2c(=O)c3cc(C(=O)NCC4CCCO4)c(=N)n(CC4CCCO4)c3nc12 (stereo unspecified) | i | i | i | 82 | i
CC(C)NC(=O)N1CCCCN2[C@H](CO)[C@H](c3ccc(C#CC4CC4)cc3)[C@H]2C1 | i | i | i | i | i
C[C@@H]1CN([C@@H](C)CO)C(=O)c2cc(NC(=O)Nc3ccc(F)cc3)ccc2O[C@@H]1CN(C)Cc1ccc(-c2ccccc2)cc1 | i | i | i | i | i
CNC[C@@H]1Oc2ccc(NC(=O)C3CC3)cc2CC(=O)N([C@H](C)CO)C[C@@H]1C | nt | i | i | i | i
COc1ccc(/C=N/NC(=O)c2ccc(COc3cccc4cccnc34)cc2)cc1OC | 43 | i | i | i | i
O=C(Nc1ccccc1)NN(C(=O)CCl)c1ccccc1 | i | i | i | i | 50
O=C(O)CCC(=O)N1CCN(c2nc(-c3ccccc3)c3ccccc3n2)CC1 | i | i | i | i | i
CCCNC(=O)C[C@@H]1CC[C@@H]2[C@@H](COc3ccc(NC(=O)Nc4c(C)noc4C)cc3C(=O)N2C)O1 | i | i | i | i | i
COc1ccc(S(=O)(=O)Nc2ccc3c(c2)C(=O)N([C@H](C)CO)C[C@H](C)[C@@H](CN(C)Cc2ccc(Oc4ccccc4)cc2)O3)cc1 | i | 22 | i | i | i
C[C@@H](NC(=O)C[C@@H]1C[C@@H]2c3cc(NC(=O)Nc4ccccc4F)ccc3O[C@@H]2[C@@H](CO)O1)c1ccccc1 | i | i | 105 | i | i
O=C(c1cccc(F)c1)N1CCCc2ccccc21 | i | i | 84 | i | i
